Compound activity as filed in PubChem BioAssay.
3T3 cytotox: cytotoxic compounds in NIH 3T3 cells | NIH 3T3 viability, CellTiter-Glo ATP luminescence, 48-72 h | Potency, µM (doses to about 96.7 µM), usual class: inhibitors | 94,000 tested, 4.3% active | AID 1345082; note: nearly all actives have a fitted effect of over 55% in size
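Cytotoxicity was measured by CellTiter-Glo ATP luminescence after 48 or 72 h compound exposure at 37 °C. Mouse NIH 3T3 fibroblasts were seeded at 400 cells/well and dosed by 23 nL pin transfer.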
FLuc inh: blocks purified firefly luciferase enzyme activity; P08659; purified P. pyralis luciferase, luminescence, biochemical; Potency, µM (doses to about 115 µM), most hits filed as inhibitors; 76,000 tested, 2.5% active; AID 1347043; note: nearly all actives have a fitted effect of over 65% in size
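Purified 10nM P. pyralis luciferase with 10uM D-luciferin and 10uM ATP in 50mM Tris acetate pH 7.5, 10mM Mg acetate, 0.01% Tween-20, 0.05% BSA. qHTS titration; luminescence read by CCD imager.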
NPR1 antag: human Npr1 receptor antagonism. P16066. HEK293 hNpr1 GloSensor cGMP, ANP-stimulated luminescence. Potency, µM (top dose mostly 46.3 µM), hits mostly inhibitors. 76,000 tested, 1.6% active. AID 1347048; calls by dose curve; note: nearly all actives have a fitted effect of over 60% in size
Target sequence (P16066 whole entry, looked up): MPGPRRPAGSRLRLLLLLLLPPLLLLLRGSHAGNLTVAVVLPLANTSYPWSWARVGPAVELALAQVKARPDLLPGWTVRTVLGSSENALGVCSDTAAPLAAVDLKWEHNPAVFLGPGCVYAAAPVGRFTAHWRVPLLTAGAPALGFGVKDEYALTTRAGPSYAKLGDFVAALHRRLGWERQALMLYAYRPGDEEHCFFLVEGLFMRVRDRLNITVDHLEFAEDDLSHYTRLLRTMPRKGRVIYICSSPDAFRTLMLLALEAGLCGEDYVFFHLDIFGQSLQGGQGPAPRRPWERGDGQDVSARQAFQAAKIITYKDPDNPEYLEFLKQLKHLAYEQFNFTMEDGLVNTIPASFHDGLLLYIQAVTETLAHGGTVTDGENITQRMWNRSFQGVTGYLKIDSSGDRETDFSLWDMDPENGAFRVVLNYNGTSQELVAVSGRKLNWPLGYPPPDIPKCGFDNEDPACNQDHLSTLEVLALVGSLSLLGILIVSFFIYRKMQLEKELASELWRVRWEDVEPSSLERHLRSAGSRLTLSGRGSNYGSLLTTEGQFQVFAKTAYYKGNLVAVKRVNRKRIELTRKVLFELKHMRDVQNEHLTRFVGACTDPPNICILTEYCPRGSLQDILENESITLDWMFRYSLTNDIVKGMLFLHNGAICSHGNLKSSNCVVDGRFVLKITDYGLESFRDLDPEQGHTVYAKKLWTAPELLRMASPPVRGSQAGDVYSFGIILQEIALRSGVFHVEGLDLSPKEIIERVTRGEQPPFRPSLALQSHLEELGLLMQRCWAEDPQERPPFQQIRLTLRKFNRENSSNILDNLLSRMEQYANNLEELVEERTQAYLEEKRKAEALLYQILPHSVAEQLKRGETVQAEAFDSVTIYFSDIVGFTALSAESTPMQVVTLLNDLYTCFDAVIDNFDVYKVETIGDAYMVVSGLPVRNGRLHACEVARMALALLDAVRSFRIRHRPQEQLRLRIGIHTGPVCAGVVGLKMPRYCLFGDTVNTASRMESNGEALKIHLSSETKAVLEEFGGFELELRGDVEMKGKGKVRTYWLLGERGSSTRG
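HEK293 cells stably expressing human Npr1 and cGMP GloSensor pGS-40F, loaded 2 h with 2% GloSensor reagent, given compound 30 min at room temperature. Luminescence read before and 20 min after 0.1 nM hNppA.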
HEK cytotox: cytotoxic compounds in HEK 293 cells. HEK 293 viability, ATP luminescence (CellTiter-Glo), 48-72 h. Potency, µM (doses to about 115 µM), most hits filed as inhibitors. 94,000 tested, 6.6% active. AID 1345083; note: nearly all actives have a fitted effect of over 60% in size
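CellTiter-Glo luminescence (cellular ATP) was read after 48 or 72 hr of compound exposure at 37 degree Celsius. Cells were HEK 293 plated at 250 cells/well.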
Numbers stand for hits; . = inactive; ? = inconclusive; / = not tested or not shown. Most compounds without a hit are left out; they make up all but 11% or so of the library. Unless noted, calls come from the whole dose curve; as a rule, active = well fitted curve in the direction sought with a large enough effect; inconclusive = small, poorly fitted or top-dose-only effect, or another doubt; inactive = no such curve, though single readings can be large; an effect the other way counts as inactive or inconclusive.

SMILES	3T3 cytotox	FLuc inh	NPR1 antag	HEK cytotox
Fc1cccc(-c2cnc(Nc3cnccn3)c3c2CCO3)c1	?	?	.	100µM
CN1CCN(c2ccc(-c3cn(C)c(=O)n4cc(CNc5ccccc5)nc34)cn2)CC1	50.1µM	.	.	70.8µM
Cn1ncc(N2CCCC(CC(=O)Nc3cccc(F)c3)C2)cc1=O (stereo not given)	?	.	.	.
CCCCOC(=O)N1C[C@@H](CO)[C@@H]2Oc3c(C)cccc3[C@@H]21	40µM	/	/	?
COc1ccc(F)cc1Nc1cnc2ccc(N(C)C)nn12	?	.	.	100µM
O=C(Nc1cccc(-c2nnc3n2CCCC3)c1)c1ccoc1	.	.	.	.
O=C(C1CCN(c2nccc(Nc3ccccc3Cl)n2)CC1)N1CCC(Cc2ccccc2)CC1	?	/	/	25.1µM
Cc1ccc(C(=O)N2CCCC(N3C(=O)c4c(c(C)nn4-c4ccccc4)C3C)C2)cc1 (stereo not given)	?	/	/	44.7µM
O=C(NCc1ccccn1)c1cn2cc(-c3cccc(C(F)(F)F)c3)sc2n1	.	/	/	?
Cc1nn(-c2ccc(C(F)(F)F)cc2)c(C)c1[C@@H]1C=C[C@@H](NC(=O)C2CCCCC2)C1	?	.	?	?
Cc1cccc2nc(CNC(=O)c3cc(COc4ccc(F)cc4F)on3)cn12	32µM	.	.	?
COc1ccccc1C(=O)NC1CCN(c2ccc3nnc(-c4ccccc4)n3n2)CC1	?	/	/	35.5µM
COc1ccc(F)cc1-c1ccc(CN2CCC(N[S+](=O)([O-])c3ccc(C)cc3)C2)cc1 (stereo not given)	28µM	/	/	32µM
Cc1nc(CN2Cc3nc(-c4cc5ccccc5o4)ccc3OCC2=O)cs1	?	?	?	63µM
c1ccc(CN2CCNc3cc(-c4ccoc4)ncc3C2)cc1	?	?	.	?
O=C(Nc1cccc(C(F)(F)F)c1)O[C@@H]1CO[C@H]2[C@@H]1OC[C@@H]2NC(=S)Nc1ccc(Cl)cc1	?	.	.	44.7µM
NC(=O)CNC(=O)c1cc2n(n1)CC(c1ccc(Br)cc1)OC2 (stereo not given)	.	.	.	.
O=S(=O)(c1ccccc1)N1CC(n2cnnc2-c2ccccc2)C1	.	/	/	.
O=C(c1cccnc1)N1CC(Oc2ccc(-c3noc(-c4ccccc4)n3)cc2)C1	.	?	11µM	?
O=C(O)C[C@@H]1CCN(C(=O)c2cccs2)C[C@@H]1CCN1CCN(c2cccc(C(F)(F)F)c2)CC1	?	.	.	.
O[C@H]1CCCC[C@@H]1NC1CCN(c2nc3ccc(Cl)cc3s2)CC1	10µM	?	?	22µM
CN(C)c1ccc(CN2CCC3(C2)C(=O)N(C)c2ccccc23)cc1 (stereo not given)	?	.	.	79.4µM
CN(C)C(=O)NC1CCCN(c2ccc3nnc(-c4ccccc4)n3n2)C1 (stereo not given)	45µM	/	/	?
CC1=C[C@@H](CNC(=O)C2CC2)[C@H](C(C)C)C[C@H]1Cc1nnc(-c2cncn2C)o1	?	.	.	?
COc1ccccc1-c1cc2c(nc1-c1ccccc1)nc(C(=O)NC1CCN(C)CC1)n2C	20µM	.	.	35µM
SMILES	3T3 cytotox	FLuc inh	NPR1 antag	HEK cytotox
CC1=C[C@@H](CN2CCC(O)CC2)[C@H](C(C)C)C[C@H]1Cc1nnc(-c2ccc([N+](=O)[O-])cc2)o1	?	.	.	?
O=C(Nc1ccc2c(c1)OCCO2)N1CCC(Cc2nncn2-c2ccccc2)CC1	.	/	/	.
COc1ccc(C2(C(=O)NCc3cccc(F)c3)CCOCC2)cc1	.	/	/	.
CCOC(=O)C1CCN(C(=O)c2ccc3nnc(-c4ccoc4)n3c2)CC1	.	/	/	.
COC1CCC(C(=O)N2CC(CNc3ccccc3)C3(C2)CN(c2ccccc2)C3)CC1 (stereo not given)	45µM	.	.	63µM
OCCc1ccc(Nc2cnc3ccc(-c4cccc(CO)c4)nn23)cc1	?	?	.	?
COc1ccc(-c2cc(-c3ccc4cn[nH]c4c3)cn3cncc23)cn1	45µM	?	.	?
COc1ccc(C(=O)NC2CCCN(CCn3nc4n(c3=O)CCCC4)C2)cc1 (stereo not given)	.	/	/	.
CC(C)CNC(=O)c1ccc2nnc(C3CC3)n2c1	.	/	/	.
CCOc1cc(=O)n2c(c1C(=O)Nc1ccc(CC)cc1)CCCC2	.	?	.	.
O=C(c1cc2n(n1)CC(c1ccc3c(c1)OCO3)OC2)N1CCCC1 (stereo not given)	?	.	.	?
O=C(CNC(=O)c1ccc(-c2cccc(C(F)(F)F)c2)cc1)NCC1CC1	.	/	/	?
CC1=C[C@@H](CNC(=O)c2cncnc2)[C@H](C(C)C)C[C@H]1Cc1nnc(-c2ccncc2)o1	?	.	.	79µM
Cc1c(F)cccc1NC(=O)N1CCCC(c2noc(COc3ccccc3F)n2)C1 (stereo not given)	?	14µM	?	?
O=C(NCc1ccccc1F)c1ccc2c(c1)CN(Cc1ccc3c(c1)CCO3)CCO2	?	.	.	28.2µM
COc1ccc(N2C(=O)C3(CCCCC3)C2C(=O)NCCN2CCc3ccccc3C2)cc1 (stereo not given)	?	.	.	?
COc1ccc([C@H]2C[C@@H](O)[C@@H](O)[C@@H]2NCc2cnc[nH]2)cc1	.	.	.	.
CC(C)CCN1CCCC2(CC(Cc3ccccc3)=NO2)C1 (stereo not given)	.	.	.	100µM
O=C(C1CC1)N1CCC(Cc2nc(C3CCOCC3)no2)CC1	.	.	.	.
C#CCN(C)C(=O)[C@@H](C)C1CC[C@@]2(C)Cc3sc(NCCCC)nc3[C@@H](C)[C@@H]2[C@H]1O (stereo not given in full)	?	18µM	.	?
COc1ccc(CC(=O)NC2CCCN(Cc3ccc(-c4cccc(OC)c4)cc3)C2)cc1 (stereo not given)	35µM	/	/	25µM
N#CC1CCN(C(=O)c2nc(-c3ccccc3)c3ccccn23)CC1	?	.	.	?
COc1ccc(CN2CCC3(C2)C(=O)N(Cc2ccccc2)c2ccccc23)cc1 (stereo not given)	35.5µM	.	?	39.8µM
COc1ccc(-c2cc(N3CCC(NC(=O)c4ccc(F)c(Cl)c4)C3)n[nH]2)cc1 (stereo not given)	40µM	.	.	?
Cc1cc(CNC(=O)c2cc(-c3ccc(CO)cc3)cc3c2OCCN3C)no1	?	.	.	?
